A short description of test [1]: binders of probe aFSTL3 on microarray, primary screen, stem cell growth factor project, biochemical, small-molecule microarray, fluorescence 635/667 (AID 1064).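 Further: measures binding of the biotinylated anti-FSTL3 antibody to printed compounds.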 The following applies: higher = more signal.
The nature of test [2]: binders from COS7 lysate, DM2A8 probe, primary screen, torsin A project, cell lysate, small-molecule microarray, fluorescence 635/667 (AID 1065). The following applies: higher = more signal, COS7 lysate expressing mutant human TOR1A.
A short description of test [3]: binders of probe aFGF2 on microarray, primary screen, stem cell growth factor project, biochemical, small-molecule microarray, fluorescence 635/667 (AID 1067).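 Further: measures binding of biotinylated aFGF2 protein to printed compounds on slides; z-score merges feature fluorescence and signal-to-noise across triplicate slides.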 The settings on record: higher = more signal.
Test [4] is described as follows: binders of probe aFGF10 on microarray, primary screen, stem cell growth factor project, biochemical, small-molecule microarray, fluorescence 635/667 (AID 1071).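 Further: score merges 667 nm spot intensity and signal to noise from triplicate slides.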 The following applies: higher = more signal.
In test [5] the target is Neurogenic locus notch homolog protein 2 (Homo sapiens) (UniProt Q04721). Briefly: Notch2 binders on small-molecule microarrays, primary screen, biochemical, small-molecule microarray, 635 nm fluorescence, stem cell growth factors (AID 1073). The settings on record: Notch2 binding, higher = more signal.
Test [6] deals with Pro-neuregulin-1, membrane-bound isoform (Homo sapiens) (UniProt Q02297). The test is described as follows: NRG1 binders on small-molecule microarrays, primary screen, psychiatric disease protein project, biochemical, small-molecule microarray, fluorescence 635/667 (AID 1075).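 Further: score combines 667 nm spot fluorescence with signal to noise.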 The following applies: NRG1 binding, 635 nm fluorescence, higher = more signal.
The subject of test [7] is Neuregulin-1 EGF-like domain. The test is described as follows: binders of neuregulin-1 EGF-like domain, primary screen, biochemical, small-molecule microarray, 635 nm fluorescence (AID 1081).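 Further: binding of the protein to compounds printed on small-molecule microarray slides.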 The settings on record: small-molecule microarray binding, higher = more signal.
Test [8] can be described thus: FRG1 promoter luciferase signal modulators, primary screen, FRG1 inhibition for FSHD, cell-based, C2C12 myotubes, firefly/Renilla luciferase, luminescence (AID 1084). The following applies: higher = more signal, called active from +8 up or from −8 down.
A short description of test [9]: binders of probe aFST on microarray, primary screen, stem cell growth factor project, biochemical, small-molecule microarray, fluorescence 635/667 (AID 1086).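 Further: score merges 667 nm fluorescence with signal-to-noise of each printed compound spot.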 The following applies: higher = more signal.
A short description of test [10]: binders of probe aHhip on microarray, primary screen, stem cell growth factor project, biochemical, small-molecule microarray, fluorescence 635/667 (AID 1087).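 Further: score merges spot fluorescence at 667nm with spot signal to noise ratio.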 The settings on record: higher = more signal.
In test [11] the test system is PRMT1 (protein arginine N-methyltransferase 1). Briefly: PRMT1 binders on small-molecule microarrays, primary screen, biochemical, small-molecule microarray, 635 nm fluorescence (AID 1088).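 Further: binding of Prmt1 protein to compounds spotted on small-molecule microarray slides.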 The following applies: small-molecule microarray binding, higher = more signal.
Test [12] is described as follows: yeast growth modulation, basal conditions, primary screen, YJM789 clinical isolate, OD600, 24 h (AID 1089).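 Further: growth of clinical yeast isolate S. cerevisiae YJM 789 seeded 1000 cells per well; test concentration not given here.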 The following applies: S. cerevisiae YJM789 growth, higher = more signal, called active from +8 up or from −8 down.
Test [13] can be described thus: fission yeast growth modulation, primary screen, strain 972, OD600, 24 h, no modulator (AID 1090).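 Further: basal condition with compound alone and no growth modifier present; test concentration not given here.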 The following applies: S. pombe 972 growth, higher = more signal, called active from +8 up or from −8 down.
The nature of test [14]: S. cerevisiae growth modulation with rapamycin, primary screen, strain BY4716, OD600, 96 h (AID 1091). Further: test concentration not given here. The settings on record: higher = more signal, called active from +8 up or from −8 down.
Test [15] addresses Torsin-1A-interacting protein 2 (Homo sapiens) (UniProt Q8NFQ8). The test is described as follows: LULL1 binders on small-molecule microarray, primary screen, cell lysate, human LULL1 lysate, 635/667 nm fluorescence (AID 1092).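 Further: probe is lysate of COS7 cells overexpressing human LULL1; score merges per-feature 667 nm fluorescence with signal-to-noise.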 The following applies: hLULL1 lysate binding, 635 nm fluorescence, higher = more signal.
A short description of test [16]: E. coli growth modulation, two-sided OD650, primary screen, E. coli filamentation project, strain DRC41, 24 h (AID 1093).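 Further: MC1000 strain lacking acrAB efflux and sulA so SOS filamentation is blocked; test concentration not given here.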 The following applies: OD650, 24 h, higher = more signal, called active from +8 up or from −8 down.
Test [17] can be described thus: small-molecule microarray binders of probe aLefty2, primary screen, biochemical, biotinylated probe, 635/667 nm fluorescence (AID 1094).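 Further: score merges spot fluorescence near 667 nm with spot signal-to-noise ratio.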 The following applies: higher = more signal.
Test [18] deals with Noggin (protein binding on small-molecule microarray). The test is described as follows: Noggin binders on small-molecule microarray, primary screen, biochemical, 635/667 nm fluorescence (AID 1095).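 Further: score merges 667 nm feature fluorescence with signal to noise over triplicate slides.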 The settings on record: 635 nm fluorescence, higher = more signal.
Test [19] concerns the target Neurogenic locus notch homolog protein 3 (Homo sapiens) (UniProt Q9UM47). The test is described as follows: NOTCH3 binders on small-molecule microarray, primary screen, biochemical, 635/667 nm fluorescence (AID 1096). The settings on record: NOTCH3 binding, 635 nm fluorescence, higher = more signal.
Test [20] in a line: small-molecule microarray binders of probe aEGFR, primary screen, biochemical, biotinylated probe, 635/667 nm fluorescence (AID 1097).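 Further: probe is a biotinylated anti-EGFR antibody binding compounds printed on slides; score combines fluorescence near 667 nm and signal to noise of each spot.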 The settings on record: higher = more signal.

This note sets out measurements from PubChem BioAssay.

The structures appear in SMILES notation. Calls of active or inactive are those of the source.

Neurogenic locus notch homolog protein 2 (Homo sapiens), sequence (Q04721 whole entry, looked up, canonical isoform): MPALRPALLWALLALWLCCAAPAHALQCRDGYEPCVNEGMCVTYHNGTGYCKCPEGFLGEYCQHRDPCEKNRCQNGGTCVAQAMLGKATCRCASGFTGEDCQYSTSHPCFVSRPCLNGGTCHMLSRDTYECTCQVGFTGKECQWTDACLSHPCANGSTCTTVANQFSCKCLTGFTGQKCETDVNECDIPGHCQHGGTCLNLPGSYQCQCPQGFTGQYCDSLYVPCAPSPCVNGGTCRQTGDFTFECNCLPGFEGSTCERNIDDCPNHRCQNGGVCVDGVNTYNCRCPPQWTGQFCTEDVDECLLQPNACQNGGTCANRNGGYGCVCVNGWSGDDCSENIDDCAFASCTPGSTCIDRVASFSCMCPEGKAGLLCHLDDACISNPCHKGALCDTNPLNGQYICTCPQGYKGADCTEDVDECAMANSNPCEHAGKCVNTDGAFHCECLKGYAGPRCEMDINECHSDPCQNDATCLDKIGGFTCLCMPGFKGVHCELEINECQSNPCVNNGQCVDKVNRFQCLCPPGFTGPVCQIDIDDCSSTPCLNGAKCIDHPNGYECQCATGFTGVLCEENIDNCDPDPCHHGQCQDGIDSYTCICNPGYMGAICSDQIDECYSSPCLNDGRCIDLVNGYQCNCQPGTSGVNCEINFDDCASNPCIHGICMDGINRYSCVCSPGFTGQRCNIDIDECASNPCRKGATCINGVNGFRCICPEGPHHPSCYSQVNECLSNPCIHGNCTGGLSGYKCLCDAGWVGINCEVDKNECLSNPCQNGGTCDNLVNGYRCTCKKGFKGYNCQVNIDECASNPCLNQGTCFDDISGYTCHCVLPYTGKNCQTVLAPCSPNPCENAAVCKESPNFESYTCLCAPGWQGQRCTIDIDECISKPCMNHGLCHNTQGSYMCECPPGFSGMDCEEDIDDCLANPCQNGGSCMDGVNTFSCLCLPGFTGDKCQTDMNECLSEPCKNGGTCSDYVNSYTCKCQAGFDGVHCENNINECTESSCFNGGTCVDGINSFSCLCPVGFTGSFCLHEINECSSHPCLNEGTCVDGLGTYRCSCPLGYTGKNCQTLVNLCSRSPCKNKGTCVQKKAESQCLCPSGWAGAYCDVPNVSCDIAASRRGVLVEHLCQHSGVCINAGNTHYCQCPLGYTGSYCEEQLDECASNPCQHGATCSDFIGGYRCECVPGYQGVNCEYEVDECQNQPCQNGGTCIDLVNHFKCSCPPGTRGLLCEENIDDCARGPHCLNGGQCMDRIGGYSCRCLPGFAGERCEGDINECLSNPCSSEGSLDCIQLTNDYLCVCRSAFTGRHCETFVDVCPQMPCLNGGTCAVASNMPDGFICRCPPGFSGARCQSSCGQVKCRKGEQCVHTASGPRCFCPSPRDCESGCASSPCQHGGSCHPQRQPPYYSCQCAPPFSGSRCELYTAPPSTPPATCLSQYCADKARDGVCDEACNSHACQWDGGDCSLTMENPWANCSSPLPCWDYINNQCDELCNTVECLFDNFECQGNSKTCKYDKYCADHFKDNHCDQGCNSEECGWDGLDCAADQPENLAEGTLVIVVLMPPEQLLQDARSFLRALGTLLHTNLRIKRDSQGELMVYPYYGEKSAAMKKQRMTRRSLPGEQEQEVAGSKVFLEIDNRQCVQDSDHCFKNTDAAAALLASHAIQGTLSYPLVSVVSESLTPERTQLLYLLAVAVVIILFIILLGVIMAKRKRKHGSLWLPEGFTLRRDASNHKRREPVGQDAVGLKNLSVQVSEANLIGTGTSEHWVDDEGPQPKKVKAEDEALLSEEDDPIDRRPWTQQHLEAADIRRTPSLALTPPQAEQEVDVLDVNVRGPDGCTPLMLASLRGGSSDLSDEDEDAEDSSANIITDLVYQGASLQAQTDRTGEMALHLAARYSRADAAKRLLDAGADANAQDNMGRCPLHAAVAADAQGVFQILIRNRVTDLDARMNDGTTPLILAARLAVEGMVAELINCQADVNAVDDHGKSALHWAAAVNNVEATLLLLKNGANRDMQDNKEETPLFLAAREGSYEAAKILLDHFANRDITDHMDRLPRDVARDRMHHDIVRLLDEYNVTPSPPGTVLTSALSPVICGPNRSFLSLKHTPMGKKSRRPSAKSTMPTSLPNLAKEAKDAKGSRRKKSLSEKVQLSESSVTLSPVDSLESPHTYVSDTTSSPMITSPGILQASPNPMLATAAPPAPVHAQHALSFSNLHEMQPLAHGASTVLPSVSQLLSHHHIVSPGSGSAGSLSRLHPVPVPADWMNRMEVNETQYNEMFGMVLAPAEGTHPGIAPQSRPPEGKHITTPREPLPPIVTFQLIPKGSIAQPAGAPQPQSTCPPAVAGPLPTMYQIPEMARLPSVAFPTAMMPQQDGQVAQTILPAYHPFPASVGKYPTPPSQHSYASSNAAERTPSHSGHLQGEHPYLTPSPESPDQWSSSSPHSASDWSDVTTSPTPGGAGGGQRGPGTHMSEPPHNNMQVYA
Neurogenic locus notch homolog protein 3 (Homo sapiens), sequence (Q9UM47 whole entry, looked up): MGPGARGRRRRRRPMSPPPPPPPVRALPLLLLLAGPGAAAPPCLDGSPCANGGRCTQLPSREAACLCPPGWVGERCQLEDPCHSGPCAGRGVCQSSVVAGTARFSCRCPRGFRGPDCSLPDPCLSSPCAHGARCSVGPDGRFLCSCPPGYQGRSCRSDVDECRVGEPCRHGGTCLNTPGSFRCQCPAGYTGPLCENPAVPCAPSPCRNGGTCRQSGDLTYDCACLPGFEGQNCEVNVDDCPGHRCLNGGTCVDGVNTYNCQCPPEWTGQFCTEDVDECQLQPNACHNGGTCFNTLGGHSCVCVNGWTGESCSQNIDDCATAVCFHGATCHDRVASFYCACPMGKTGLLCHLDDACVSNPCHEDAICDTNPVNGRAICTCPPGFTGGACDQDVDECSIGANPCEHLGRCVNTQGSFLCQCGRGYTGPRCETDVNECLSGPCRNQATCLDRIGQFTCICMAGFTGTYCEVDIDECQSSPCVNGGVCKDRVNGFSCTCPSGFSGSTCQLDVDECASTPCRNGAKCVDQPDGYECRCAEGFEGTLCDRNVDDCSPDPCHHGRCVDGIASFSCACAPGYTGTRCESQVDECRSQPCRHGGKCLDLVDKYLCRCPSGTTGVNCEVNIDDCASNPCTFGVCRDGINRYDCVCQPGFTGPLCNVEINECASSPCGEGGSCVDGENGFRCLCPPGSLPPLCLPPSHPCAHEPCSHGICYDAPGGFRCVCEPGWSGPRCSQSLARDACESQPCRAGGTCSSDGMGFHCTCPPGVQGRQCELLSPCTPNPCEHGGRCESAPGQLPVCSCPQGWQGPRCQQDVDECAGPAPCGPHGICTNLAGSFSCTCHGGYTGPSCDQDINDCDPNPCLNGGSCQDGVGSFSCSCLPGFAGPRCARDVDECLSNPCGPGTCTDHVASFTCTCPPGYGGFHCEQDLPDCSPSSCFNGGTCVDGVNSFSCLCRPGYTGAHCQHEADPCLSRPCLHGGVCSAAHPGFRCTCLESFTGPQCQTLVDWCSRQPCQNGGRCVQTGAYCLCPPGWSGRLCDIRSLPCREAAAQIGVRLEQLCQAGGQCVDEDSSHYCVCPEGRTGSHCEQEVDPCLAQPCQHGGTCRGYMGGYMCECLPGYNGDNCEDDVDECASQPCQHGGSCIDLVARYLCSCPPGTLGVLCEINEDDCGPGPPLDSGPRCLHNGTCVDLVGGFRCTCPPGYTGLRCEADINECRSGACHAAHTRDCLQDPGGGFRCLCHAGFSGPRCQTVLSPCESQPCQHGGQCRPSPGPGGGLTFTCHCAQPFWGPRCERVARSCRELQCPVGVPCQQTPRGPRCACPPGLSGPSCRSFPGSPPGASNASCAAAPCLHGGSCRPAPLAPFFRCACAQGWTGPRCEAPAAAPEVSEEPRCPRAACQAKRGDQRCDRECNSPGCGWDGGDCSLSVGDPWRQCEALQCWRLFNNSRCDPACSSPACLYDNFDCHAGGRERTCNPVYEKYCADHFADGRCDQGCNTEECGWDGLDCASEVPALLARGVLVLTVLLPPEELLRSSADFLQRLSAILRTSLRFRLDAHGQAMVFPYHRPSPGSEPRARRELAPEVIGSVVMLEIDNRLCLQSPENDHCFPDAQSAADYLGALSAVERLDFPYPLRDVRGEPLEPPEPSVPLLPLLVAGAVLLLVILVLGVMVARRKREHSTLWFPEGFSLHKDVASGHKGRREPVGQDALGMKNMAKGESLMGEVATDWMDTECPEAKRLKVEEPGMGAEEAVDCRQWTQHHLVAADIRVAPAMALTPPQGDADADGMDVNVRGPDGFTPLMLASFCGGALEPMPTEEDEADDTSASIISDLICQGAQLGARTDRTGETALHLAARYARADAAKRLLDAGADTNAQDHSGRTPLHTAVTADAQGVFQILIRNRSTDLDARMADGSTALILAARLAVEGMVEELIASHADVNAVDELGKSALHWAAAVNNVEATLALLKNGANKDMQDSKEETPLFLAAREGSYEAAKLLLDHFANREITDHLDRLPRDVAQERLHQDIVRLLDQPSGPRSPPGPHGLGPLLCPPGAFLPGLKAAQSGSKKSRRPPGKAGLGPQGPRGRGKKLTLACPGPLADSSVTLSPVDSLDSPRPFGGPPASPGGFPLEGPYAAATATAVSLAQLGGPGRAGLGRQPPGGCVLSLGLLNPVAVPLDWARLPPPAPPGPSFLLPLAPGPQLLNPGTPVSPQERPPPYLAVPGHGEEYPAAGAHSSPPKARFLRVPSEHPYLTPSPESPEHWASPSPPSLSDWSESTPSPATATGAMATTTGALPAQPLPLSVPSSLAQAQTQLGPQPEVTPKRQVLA

`CC(c1ccccc1)C(O)C1C=CC2C(=O)N(Cc3ccccc3)C(=O)C2N1n1cnnc1` (stereo not given): the composite z-score is -0.0479 in [1]; 0.327 in test [2]; -0.0165 in [3]; 0.351 in [4]; 1.07 in test [5]; 0.446 in [6]. Further, the composite z-score in test [7] worked out at 1.01; in [9], 0.541; in test [10] it was 0.0373; in [11], 0.418; in test [15], 1.6; in test [17], 0.0524. Also, the composite z-score in test [18] turned out to be 0.483; in [19], 0.728; in test [20], 0.08. In addition, the z-score in test [8] is -0.0355 (inactive); in test [12], -1.04 (inactive); in test [13] it was -0.0262 (inactive); in [14], 0.496 (inactive); in test [16] it was -1.27 (inactive).

With `O=C1O[C@H](c2ccccc2)[C@H](c2ccccc2)N2[C@H]1[C@@H](C(=O)NC[C@H](O)c1ccccc1)[C@]1(C(=O)Nc3ccc(C#CC4=CCCCC4)cc31)[C@H]2c1ccc(O)cc1`, the composite z-score came to 0.84 in test [1]; 0.891 in test [2]; 0.146 in test [3]; 0.962 in test [4]; 0.671 in test [5]; 1.4 in test [6]. Further, the composite z-score in test [7] was 1.16; in test [9] it was 0.826; in test [10], -0.0618; in test [11] it was 1.55; in [15], 2.59; in test [17], -0.0766. The composite z-score in test [18] came to 1.61; in test [19] it was 1.08; in test [20], 0.272. Further, the z-score in test [8] was 0.733 (inactive); in test [12], 0.896 (inactive); in [13], 0.543 (inactive); in test [14] it was 1.62 (inactive); in test [16], 2 (inactive).

For `O=C1OCCC/C=C\[C@H]2OC34C=CCN(CCN5CCOCC5)C(=O)[C@H]3N(CCO)C(=O)[C@@H]4C12` (stereo not given in full), the composite z-score in [1] was -0.163; in [2], -0.435; in [3] it was -0.154; in test [4] it was -0.313; in [5], -1.12; in test [6], -0.501. Further, the composite z-score in [7] is 0.843; in test [9] it was -0.382; in test [10], -0.137; in test [11], -0.833; in test [15], -0.534; in test [17], -0.18. Moreover, the composite z-score in [18] was -0.915; in [19], -1.23; in [20], -0.244. The z-score in [8] was 0.808 (inactive); in test [12], 0.14 (inactive); in [13] it was 0.774 (inactive); in [14], -0.131 (inactive); in test [16], 1 (inactive).

For the compound `C=CCC(OC(C)=O)[C@@H]1[C@@H](N(Cc2ccc(-c3cccc(C(F)(F)F)c3)o2)C(=O)Cc2ccc(OC)cc2)c2cc(OCCCO)ccc2N1C(=O)Cc1ccc(OC)cc1` (stereo not given in full), the composite z-score in [1] was -0.0741; in test [2] it was 0.185; in [3] it was -0.0739; in test [4], -0.118; in test [5], -0.17; in [6], 0.783. Moreover, the composite z-score in test [7] was -0.92; in test [9] it was -0.239; in test [10], -0.16; in test [11], -0.0091; in test [15], -0.106; in [17], -0.107. The composite z-score is -0.239 in test [18], -0.869 in test [19] and -0.178 in test [20]. For the same compound, the z-score in test [8] is 0.0712 (inactive); in test [12], -0.816 (inactive); in test [13], -0.566 (inactive); in test [14] it was -0.918 (inactive); in [16], 1.48 (inactive).

`CCOC(=O)C[C@H]1[C@H](OC(=O)c2ccc(C(=O)c3ccccc3)cc2)[C@@H](NC(=O)c2ccc3ccccc3n2)c2cc(OCCCO)ccc2N1C(=O)c1ccc2ccccc2n1`: the composite z-score is -0.153 in [1]; 0.0772 in [2]; -0.16 in [3]; 0.56 in test [4]; 0.876 in [5]; 1 in test [6]. For the same compound, the composite z-score was 0.421 in test [7]; 0.845 in test [9]; -0.201 in [10]; 0.424 in test [11]; 1.34 in test [15]; 0.109 in test [17]. Besides, the composite z-score came out at 0.192 in test [18], 0.486 in [19] and 0.0746 in test [20]. The z-score was -2.18 (inactive) in [8]; 0.179 (inactive) in test [12]; 0.0242 (inactive) in test [13]; 0.418 (inactive) in [14]; 1.12 (inactive) in [16].
